# Laboratory results reported in PubChem BioAssay (Tox21).
# Results filed as inconclusive are left out. A call without a number means that no potency is given here. A number with no mark means an inactive call. Activity calls are given as the source filed them. Unless noted, calls come from the whole dose curve; as a rule, active = well fitted curve in the direction sought with a large enough effect in the repeat runs; inconclusive = weak or mixed curves; inactive = no such curve, though single readings can be large; an effect the other way counts as inactive or inconclusive.
# How the values were obtained:
# [1] = qHTS assay to identify small molecule antagonists of the vitamin D receptor (VDR) signaling pathway - cell viability counter screen (AID 743225); note: nearly all actives have a fitted effect of over 50% in size
# Summary of the method: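 Parallel cytotoxicity test: VDR-UAS-bla HEK 293T, 3 nM (final) 1-alpha,25-dihydroxyvitamin D3 with test compound, 16 h, 37C. Endpoint is CellTiter-Glo luminescence in the same wells.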
# [2] = qHTS assay to identify small molecule agonists of the NFkB signaling pathway (AID 1159509; active = well fitted curve in the direction sought with a large enough effect in the signal ratio in the repeat runs, not every such curve was filed as active; the % refers to the signal ratio; note: series mostly up to about 61 µM)
# Summary of the method: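 NFkB-bla ME-180 cells carry a beta-lactamase reporter under an NF-kB response element. They were plated overnight, then exposed to compounds for 5 h at 37 C. Read-out is LiveBLAzer FRET after 1.5 hr at room temperature (405 nm excitation; 460/530 nm emission).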
# [3] = qHTS assay to identify small molecule agonists of the NFkB signaling pathway - cell viability counter screen (AID 1159515; calls by dose curve; note: series mostly up to about 61 µM; nearly all actives have a fitted effect of over 55% in size)
# Summary of the method: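 Viability in NFkB-bla ME-180 cells was measured by CellTiter-Glo luminescence, 30 min room temperature, in wells already treated 5 hr with compounds and read for reporter FRET.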
# [4] = qHTS assay to identify small molecule agonists of the endoplasmic reticulum stress response signaling pathway (AID 1159516; active = well fitted activation curve with a large enough effect in the signal ratio in the repeat runs, not every such curve was filed as active; the % refers to the signal ratio)
# Summary of the method: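 ER stress element reporter (bla) in HeLa. 1,500 cells/well, overnight attachment; 5 hr compound; 2 hr RT substrate; dual-emission fluorescence.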
# [5] = qHTS assay to identify small molecule agonists of the endoplasmic reticulum stress response signaling pathway - cell viability counter screen (AID 1159517; calls by dose curve;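 note: HeLa cells carrying an ER stress response element beta-lactamase reporter; series mostly up to about 61 µM; nearly all actives have a fitted effect of over 50% in size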)
# Summary of the method: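 HeLa cells carrying an ESRE-driven beta-lactamase reporter receive compound for 5 hr at 37 C. Cell viability is then gauged with CellTiter-Glo by luminescence, 30 min at room temperature.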
# [6] = qHTS assay to identify small molecule antagonists of the retinoid-related orphan receptor gamma (ROR-gamma) signaling pathway - cell viability counter screen (AID 1159520); note: nearly all actives have a fitted effect of over 50% in size
# Summary of the method: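 Cytotoxicity was read from cellular ATP (CellTiter-Glo luminescence) after 16 hr at 37 C with 1 uM doxycycline induction. The inducer was added 2 hr after compound transfer to Tet-on ROR gamma CHO cells.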
# [7] = target: Nuclear receptor ROR-gamma (Homo sapiens) (UniProt P51449); assay: qHTS assay to identify small molecule antagonists of the retinoid-related orphan receptor gamma (ROR-gamma) signaling pathway (AID 1159521; note: nearly all actives have a fitted effect of over 50% in size; note: potency is the fitted concentration of half-maximal effect;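 for activity change, negative = inhibition: CHO cells with doxycycline inducible ROR-gamma driving an RORE luciferase reporter; top concentration of the series differs between compounds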)
# Summary of the method: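 Decreased RORE-driven luciferase luminescence indicates antagonism. Tet-on RORγ CHO cells received compound, then 1 uM final doxycycline 2 h later; signal read after 16 h incubation.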
# [8] = qHTS assay to identify small molecule agonists of the AP-1 signaling pathway - cell viability counter screen (AID 1159525; calls by dose curve; note: nearly all actives have a fitted effect of over 55% in size)
# Summary of the method: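 Luminescent ATP readout (Cell Titer Glo, 30 min RT), normalised to DMSO and tetra n-octyl ammonium bromide controls. Cells were ME-180 AP-1-bla in 0.5% dialyzed FBS Opti-MEM, with a 5 h, 37 °C compound exposure.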
# [9] = qHTS assay to identify small molecule agonists of the vitamin D receptor (VDR) signaling pathway - cell viability counter screen (AID 743224)
# Summary of the method: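 VDR-bla cell line, quantitative HTS format; 16 h compound incubation (37C, 5% CO2); ATP-based CellTiter-Glo luminescence measured in the reporter assay wells.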
# [10] = qHTS assay to identify small molecule agonists of the AP-1 signaling pathway (AID 1159526; calls by dose curve)
SMILES,Potency [1],outcome [2],outcome [3],outcome [4],outcome [5],Potency [6],Potency [7],outcome [8],Potency [9],Potency [10],"activity, negative = cytotoxicity [6]","activity change, negative = inhibition [7]",activation [10]
C[C@@H](N)C(=O)O,inactive,inactive,inactive,inactive,inactive,inactive,inactive,inactive,,,,,
CCCC1CCC(=O)O1 (stereo not drawn),inactive,inactive,inactive,inactive,inactive,inactive,inactive,,inactive,inactive,,,
CC[C@H]1CC[C@H](NCc2cc3c(cc2OC)[C@H]2C[C@H]2C(=O)N3C)[C@H](c2ccccc2)N1,inactive,inactive,inactive,inactive,inactive,inactive,30.6 µM (active),inactive,,,,,
CCCN(CCC)C(=O)C(CCC(=O)O)NC(=O)c1ccccc1 (stereo not drawn),inactive,inactive,inactive,inactive,inactive,inactive,inactive,,inactive,inactive,,,
CC(C)CC(=O)OCc1ccccc1,inactive,inactive,inactive,inactive,inactive,inactive,inactive,,inactive,inactive,,,
CCCCc1ccc2nc(NC(=O)OC)[nH]c2c1,inactive,inactive,inactive,inactive,inactive,inactive,inactive,,inactive,,,,
CCCCCOc1ccc(C2SC(=O)NC2=O)cc1OCC (stereo not drawn),,inactive,inactive,inactive,inactive,inactive,inactive,,,inactive,,,
COc1cc2c(cc1N)oc1ccccc12,inactive,inactive,inactive,inactive,inactive,inactive,inactive,,,inactive,,,
CCOC(=O)NCCC[Si](OCC)(OCC)OCC,inactive,inactive,inactive,inactive,inactive,inactive,inactive,,inactive,inactive,,,
CCCCCCCCc1ccc(S(=O)(=O)O)cc1,inactive,inactive,inactive,inactive,inactive,inactive,inactive,inactive,,,,,
Cc1cc2c(s1)Nc1ccccc1N=C2N1CCN(C)CC1,inactive,inactive,inactive,inactive,inactive,inactive,inactive,,inactive,,,,
Clc1cccc(-c2cc(Cl)cc(Cl)c2)c1,inactive,inactive,inactive,inactive,inactive,inactive,inactive,,inactive,,,,
O=C(O)[C@@H](O)[C@H](O)[C@H](O)[C@@H](O)C(=O)O,inactive,inactive,inactive,inactive,inactive,inactive,inactive,,inactive,inactive,,,
CCCS(=O)c1ccc2nc(NC(=O)OC)[nH]c2c1 (stereo not drawn),inactive,inactive,inactive,inactive,inactive,inactive,inactive,,inactive,inactive,,,
OCC(CBr)(CBr)CBr,inactive,inactive,inactive,inactive,inactive,inactive,inactive,,inactive,inactive,,,
CCN(O)CC,inactive,inactive,inactive,inactive,inactive,inactive,inactive,,inactive,,,,
O=C(O)CN(CCN(CC(=O)O)CC(=O)O)CCN(CC(=O)O)CC(=O)O,inactive,inactive,inactive,inactive,inactive,,,,inactive,,4.04% [at 19 µM],-6.39% [at 19 µM],-0.136% [at 15.8 µM]
C=CCCC=C,inactive,inactive,inactive,inactive,inactive,inactive,inactive,inactive,,,,,
NC/C=C/C(=O)O,inactive,inactive,inactive,inactive,inactive,inactive,inactive,,inactive,inactive,,,
CCOC(=O)C1CC(=O)C(=C(O)C2CC2)C(=O)C1 (stereo not drawn),inactive,inactive,inactive,inactive,inactive,inactive,inactive,,inactive,inactive,,,
ClC(Cl)Cl,inactive,inactive,inactive,inactive,inactive,inactive,48.2 µM (active),,inactive,,,,
CCCCNC(=S)NCCCC,inactive,inactive,inactive,inactive,inactive,inactive,inactive,inactive,,,,,
CC(C)c1ccccc1,inactive,inactive,inactive,inactive,inactive,inactive,inactive,inactive,,,,,
CO[C@@]1(NC(=O)CSCC#N)C(=O)N2C(C(=O)O)=C(CSc3nnnn3C)CS[C@@H]21,inactive,inactive,inactive,inactive,inactive,inactive,inactive,,inactive,inactive,,,
CCCCN1C[C@H](O)[C@@H](O)[C@H](O)[C@H]1CO,,inactive,inactive,inactive,inactive,inactive,,inactive,inactive,inactive,,,
CCC(=O)Nc1ccc(O)cc1,inactive,inactive,inactive,inactive,inactive,inactive,,inactive,inactive,inactive,,,
CCCCC(=O)O[C@]1(C(=O)CO)[C@H](C)C[C@H]2[C@@H]3CCC4=CC(=O)C=C[C@]4(C)[C@@]3(F)[C@@H](O)C[C@@]21C,inactive,inactive,inactive,inactive,inactive,inactive,,inactive,inactive,inactive,,,
